# Measured values reported in PMC4336329 (PLoS ONE, 2015).
# Screen size: about 310,000 compounds; about 2,200 (0.71%) showed an effect of 50% or more. The effect is printed as a negative number. Shown is part of a subset that was picked to be rich in strong results.
# Target: human ether-à-go-go-related gene (hERG) potassium channel (human, UniProt Q12809)
# Test: primary screen, population patch clamp on CHO cells stably expressing hERG; higher = less effect of the substance
# Sequence of human ether-à-go-go-related gene (hERG) potassium channel (Q12809 whole entry, looked up): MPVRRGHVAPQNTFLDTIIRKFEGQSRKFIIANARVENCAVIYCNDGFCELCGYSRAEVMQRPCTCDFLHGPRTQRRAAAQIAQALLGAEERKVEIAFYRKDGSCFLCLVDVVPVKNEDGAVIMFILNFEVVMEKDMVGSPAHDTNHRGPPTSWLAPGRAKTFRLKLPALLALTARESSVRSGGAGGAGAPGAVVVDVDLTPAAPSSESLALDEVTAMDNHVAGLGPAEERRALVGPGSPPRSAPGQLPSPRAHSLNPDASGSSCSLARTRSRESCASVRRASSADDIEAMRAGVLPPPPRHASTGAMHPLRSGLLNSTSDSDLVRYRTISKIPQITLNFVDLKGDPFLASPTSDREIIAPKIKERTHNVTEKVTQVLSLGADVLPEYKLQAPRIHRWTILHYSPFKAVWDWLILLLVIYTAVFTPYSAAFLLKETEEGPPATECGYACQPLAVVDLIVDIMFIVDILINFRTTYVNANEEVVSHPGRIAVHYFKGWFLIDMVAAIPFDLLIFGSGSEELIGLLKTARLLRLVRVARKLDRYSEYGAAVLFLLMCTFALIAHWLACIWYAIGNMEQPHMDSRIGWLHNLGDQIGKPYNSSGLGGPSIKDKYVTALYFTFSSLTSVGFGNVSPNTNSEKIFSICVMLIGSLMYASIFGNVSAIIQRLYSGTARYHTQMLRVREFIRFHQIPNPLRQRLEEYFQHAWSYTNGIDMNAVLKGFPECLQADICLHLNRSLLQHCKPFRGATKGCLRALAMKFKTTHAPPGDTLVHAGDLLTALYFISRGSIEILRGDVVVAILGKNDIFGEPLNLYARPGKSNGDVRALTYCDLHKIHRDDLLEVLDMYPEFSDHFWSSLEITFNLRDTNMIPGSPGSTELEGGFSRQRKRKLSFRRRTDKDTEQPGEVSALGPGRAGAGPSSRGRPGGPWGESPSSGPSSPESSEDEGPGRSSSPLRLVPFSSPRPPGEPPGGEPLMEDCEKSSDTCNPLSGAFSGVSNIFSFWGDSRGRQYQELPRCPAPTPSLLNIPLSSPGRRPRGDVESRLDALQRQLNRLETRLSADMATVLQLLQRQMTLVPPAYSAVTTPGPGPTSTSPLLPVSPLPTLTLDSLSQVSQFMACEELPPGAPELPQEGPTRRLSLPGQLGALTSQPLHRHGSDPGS
row,SMILES,"hERG current change (%, negative = inhibition) at 1uM [%]"
1,Cc1nonc1C(=O)N1CCCC(N2CCN(c3ccc(F)cc3)CC2)C1 (stereo not shown),-17.7
2,O=C(Cn1cnc2c(oc3ccccc32)c1=O)NCC1CCCO1 (stereo not shown),9.36
3,C=CCn1c(SCC(=O)N2CCc3ccccc3C2)nc2sc(CC)cc2c1=O,10.8
4,Cc1cccc(OCC(O)Cn2c(=N)n(CCN3CCOCC3)c3ccccc32)c1.Cl (stereo not shown),-8.29
5,O=C(CSc1nc2c(cnn2-c2ccc(F)cc2)c(=O)[nH]1)N1CCCCCC1,11
6,COc1ccc(N2CCN(c3nc(=S)n(-c4ccccc4)c(C)c3C(C)=O)CC2)cc1,10.2
7,CC1CN(C(=O)CCC(=O)NCc2ccccc2)c2cc(Cl)ccc2O1 (stereo not shown),0.521
8,COc1cccc(NC(=O)Nc2nnc(-c3ccccc3SCc3ccccc3)s2)c1,2.04
9,Cc1ccc2c(c1)nnn2C1CCN(CC(=O)Nc2ccc(F)cc2)CC1,-20.7
10,Cc1ccc(C(=O)N/C(=C\c2cccs2)C(=O)NCCCn2ccnc2)cc1C,-32.3
11,CC(=O)c1ccc(NC(=S)Nc2cccc(S(=O)(=O)Nc3c(C)n(C)n(-c4ccccc4)c3=O)c2)cc1,11.4
12,Clc1ccc2c(N3CCOCC3)ccnc2c1,0.204
13,COc1cccc(CC2(CO)CCCN(Cc3ccc(OC)c(C)c3OC)C2)c1 (stereo not shown),-80.2
14,O=C(c1ccccc1F)N1CCN(c2ccc([N+](=O)[O-])c3cccnc23)CC1,-13.2
15,CC(C)C(NC(=O)OCc1ccccc1)C(=O)OCC(=O)NC1CC1 (stereo not shown),11.3
16,Cc1ccc(NC(=O)C(c2ccccc2)N2CCN(CC(=O)NC3CC3)CC2)cc1Cl (stereo not shown),-2.31
17,Cc1ccc(S(=O)(=O)N2CCN(CC(=O)NC3CCCc4ccccc43)CC2)cc1C.O=C(O)C(=O)O (stereo not shown),1.77
18,CC(=O)Nc1ccc(N/C=C(\C#N)S(=O)(=O)c2ccc(Cl)cc2)cc1,11.1
19,COCCN=C1Sc2nc3cc(C)c(C)cc3cc2CN1Cc1cccs1,8.08
20,CC1CCN(CCCn2c(SCC(=O)NC3CCCC3)nc3ccccc3c2=O)CC1,-64.8

row,SMILES,"hERG current change (%, negative = inhibition) at 1uM [%]"
1,CCc1ccc2[nH]c(=O)c(CN(CCN(C)C)C(=O)Nc3ccccc3OC)cc2c1,-41.4
2,O=C(CN1CCC(Cc2ccccc2)CC1)N1CCc2ccccc2C1,-62.2
3,COCCn1c(=N)c(S(=O)(=O)c2ccc(Br)cc2)cc2c(=O)n3ccccc3nc21,9.15
4,CCCCNC(=O)Cn1cnc2sc(C(=O)OCC)c(C)c2c1=O,8.3
5,Cc1oc(-c2ccc(Cl)cc2)nc1CN1CCCC(C(=O)N2CCOCC2)C1 (stereo not shown),-32.9
6,O=C1NC(=O)C(CCc2ccncc2)(C2CCCCC2)C(=O)N1,11.2
7,Cc1ccc(NC(=O)COc2ccccc2C(N)=O)cc1S(=O)(=O)N1CCCCCC1,-0.137
8,N#Cc1c(N)n(CCc2ccc(F)cc2)c2nc3ccccc3nc12,19.9
9,COC(=O)c1cc(S(=O)(=O)NCC2CCN(Cc3ccc(F)cc3)CC2)c[nH]1,7.24
10,CCOc1ccc(C(C)=O)cc1CN1C(=O)NC2(CCCCCCC2)C1=O,-51.8
11,O=C1C=C(c2ccc(-c3ccccc3)cc2)C[C@@H](c2ccc(F)cc2)C1,6.09
12,CSc1ccc(/C=C(/NC(=O)c2ccccc2)C(=O)NCCCn2ccnc2)cc1,-15.6
13,CCc1ccc2[nH]c(=O)c(CN(CCN(CC)CC)C(=O)Nc3ccccc3OC)cc2c1,-50.7
14,CCOc1ccc(C(=O)C2CCN(C(=O)c3ccc([N+](=O)[O-])cc3)CC2)cc1,-81.1
15,CC(=O)c1ccc(NC(=O)COC(=O)c2c[nH]c3ccccc23)cc1,14.4
16,CCc1nn(CC(=O)NCCCN2CCN(C)CC2)c(=O)c2cc3sccc3n12,5.53
17,COCCCNC(=O)c1ccc(OC)c(OC2CCN(C(C)C)CC2)c1,14.6
18,CCOC(=O)C(C)Sc1nc2c(c(=O)[nH]c(=O)n2C)n1C/C=C(/C)Cl (stereo not shown),-62.6
19,O=C(O)c1ccc(NCc2ccc3c(c2)OCO3)cc1,10.6
20,CCN1CCN(c2nc3c(c(=O)[nH]c(=O)n3C)n2Cc2ccccc2)CC1,1.8

row,SMILES,"hERG current change (%, negative = inhibition) at 1uM [%]"
1,C=CCn1c(SCC(=O)N(CC)C2CCS(=O)(=O)C2)nc2sc3c(c2c1=O)CCC3 (stereo not shown),-37.5
2,COc1ccc(C[C@H]2CN3C(=NC[C@H]3Cc3ccccc3)N2CCNC(=O)c2ccc(C)c(Br)c2)cc1,-24.7
3,O=C(NNC(=O)c1cccs1)c1ccc(Cl)cc1,9.36
4,O=C(CC1CCCC1)Nc1nnc(C2CC2)s1,11.5
5,C/C(=N/NC(=O)CN1CCN(S(=O)(=O)c2ccc(Br)cc2)CC1)c1ccncc1,-44.3
6,CNC(=S)N1CCN(c2cccc(OC)c2)CC1,7.07
7,CCOc1ccc(NC(=O)CN2CCC(n3cnc4cc(F)ccc43)CC2)cc1,-71.7
8,N#Cc1ccc(Cn2ccnc2C(=O)Nc2ccccc2)cc1,-86.8
9,CCOC(=O)C1CCN(S(=O)(=O)c2ccc3oc(=O)ccc3c2)CC1,-78.2
10,O=C(O)C(=O)O.OCCN1CCN(CC(O)COC(c2ccc(F)cc2)c2ccc(F)cc2)CC1 (stereo not shown),-20.2
11,O=C(Nc1ccnn1C1CCN(Cc2ccc(Cl)cc2)CC1)C1CCCC1,-37.2
12,CCOC(=S)SCC(=O)Nc1nc(-c2ccccc2)cs1,29.9
13,O=C(Nc1c2c(nn1-c1ccc([N+](=O)[O-])cc1)CS(=O)(=O)C2)c1ccco1,-24.1
14,O=C(CSc1nnc(-c2cccnc2)n1CCN1CCCCC1)Nc1cccc(Cl)c1,-80.3
15,O=C1c2ccccc2C(=O)c2c1cccc2N1CCN(Cc2ccccc2)CC1,-6.21
16,Cc1ccc(NC(=O)CSCC(=O)NCc2cccc(C(F)(F)F)c2)cc1,6.6
17,O=C1C=C(c2ccc(-c3ccccc3)cc2)C[C@@H](c2ccc(Cl)cc2)C1,15.9
18,Cc1[nH]n(-c2ccc([N+](=O)[O-])cc2)c(=O)c1C=NCC1CCCO1 (stereo not shown),7.67
